# Screening data (PubChem BioAssay)
# ELG1 genotoxic = qHTS screen for small molecules that induce genotoxicity in human embryonic kidney (HEK293T) cells expressing luciferase-tagged ELG1; Potency, µM (series often up to 46 µM), hits mostly activators; HEK293T ELG1-luciferase reporter, luminescence, 16 h; 330,000 tested, 1.3% active; further: nearly all actives have a fitted effect of over 60% in size
#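 HEK293T cells expressing luciferase-tagged ELG1 were exposed to compound or DMSO vehicle for 16 hr at 37 °C and 5% CO2. Luciferase activity was then measured with ONE-Glo after 30 min at room temperature.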
# Rab9 prom act = qHTS Assay for Rab9 Promoter Activators. Huh7 Rab9 promoter-luciferase reporter, luminescence, 24 h. Potency, µM (top dose mostly 9.22 µM), usual class: activators. 320,000 tested, 2.8% active; further: nearly all actives have a fitted effect of over 60% in size
#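 Huh7 reporter line, Rab9 promoter upstream of luciferase. Compound exposure 24 h at 37 °C in reduced-serum medium with 10% FBS. Read-out: luminescence.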
# FLuc modulator = qHTS profiling assay for firefly luciferase inhibitor/activator using purifed enzyme and Km concentrations of substrates (counterscreen for miR-21 project) | Luciferin 4-monooxygenase (Photinus pyralis), P08659 | purified FLuc, Km substrates, luminescence inhibition | Potency, µM (highest dose often 57.5 µM), most hits filed as inhibitors | 360,000 tested, 6.9% active | AID 588342, 2011; further: nearly all actives have a fitted effect of over 55% in size
# Target sequence (P08659 whole entry, looked up): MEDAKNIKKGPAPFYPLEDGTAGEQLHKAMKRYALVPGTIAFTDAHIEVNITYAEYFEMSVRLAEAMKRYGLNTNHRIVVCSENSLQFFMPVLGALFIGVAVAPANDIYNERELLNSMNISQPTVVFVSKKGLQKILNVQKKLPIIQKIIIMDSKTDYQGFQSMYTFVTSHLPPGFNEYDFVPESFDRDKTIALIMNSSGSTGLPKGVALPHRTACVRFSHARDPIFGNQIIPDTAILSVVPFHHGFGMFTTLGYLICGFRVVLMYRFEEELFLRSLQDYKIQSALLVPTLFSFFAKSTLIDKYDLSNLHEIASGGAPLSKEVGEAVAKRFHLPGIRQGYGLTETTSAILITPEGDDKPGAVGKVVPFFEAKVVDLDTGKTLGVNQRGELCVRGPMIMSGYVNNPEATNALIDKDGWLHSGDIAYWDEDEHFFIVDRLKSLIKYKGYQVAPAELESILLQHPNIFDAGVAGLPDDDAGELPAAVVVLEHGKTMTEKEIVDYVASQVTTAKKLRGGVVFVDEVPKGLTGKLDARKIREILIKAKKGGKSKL
#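 Purified P. pyralis luciferase, 10 nM final, with Km-level 10 uM D-luciferin and 10 uM ATP in 50 mM Tris acetate pH 7.5, 10 mM Mg acetate, 0.01% Tween-20, 0.05% BSA; 6-point qHTS titration about 60 µM downward; luminescence read.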
# Luc counter = Counterscreen for Luciferase (Kinase-Glo TM) Inhibition | 200,000 tested, 0.28% active | Luciferin 4-monooxygenase (Photuris pensylvanica), Q27757 | Potency, µM (series often up to 38.3 µM), usual class: inhibitors | Kinase-Glo luciferase, ATP luminescence, 8 min | AID 1379, 2008; further: nearly all actives have a fitted effect of over 60% in size
#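 Compounds were added to a substrate mix at pH 7.2 (50 mM imidazole, 10 uM ATP, within the enzyme's linear range), followed by Kinase-Glo detection reagent; luminescence was measured after 8 minutes at ambient temperature.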
# NPC1 promoter act = qHTS Assay for NPC1 Promoter Activators. Huh7 NPC1 promoter luciferase reporter, 24 h. Potency, µM (doses to about 9.22 µM), actives largely listed as activators. 320,000 tested, 2.4% active; further: nearly all actives have a fitted effect of over 60% in size
#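 Luciferase expression driven by the NPC1 promoter was measured in stably transfected Huh7 cells after a 24 h compound incubation, using a luciferase reagent and a luminescence read.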
# SMN2 splice enh = qHTS Assay for Enhancers of SMN2 Splice Variant Expression; HEK293 SMN2-luciferase splicing reporter, luminescence, 30-36 h; Potency, µM (top dose mostly 46.1 µM), hits mostly activators; 210,000 tested, 2.8% active; further: nearly all actives have a fitted effect of over 55% in size
#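 HEK293 cells carry an SMN2 minigene-luciferase reporter in which exon 7 inclusion puts luciferase in frame. Cells were seeded at 2000 cells/well, attached for 10-12 hours, then exposed to compounds for 30-36 hours at 37C before ONE-Glo luminescence.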
# Numbers stand for hits; - = inactive; ? = inconclusive; . = no result shown; [ ] = dose if it differs, or a comment. Hits are enriched below; roughly 7.5% of the tested compounds scored in any of these assays. The call rests on the fitted dose curve; in most records, active means well fitted curve in the direction sought with a large enough effect; inconclusive means small, poorly fitted or top-dose-only effect, or another doubt; inactive means no such curve, though single readings can be large; an effect the other way counts as inactive or inconclusive.
SMILES,ELG1 genotoxic,Rab9 prom act,FLuc modulator,Luc counter,NPC1 promoter act,SMN2 splice enh
COC(=O)c1ccc(COc2cc(O)c3c(c2)OC(C)(C)CC3=O)cc1,-,?,15µM,-,-,-
O=C(NCc1ccccn1)C(=O)Nc1ccccc1,?,?,?,-,?,17.8µM
CCCCNC(=S)NNC(=O)c1cc(C2CC2)nc2ccccc12,-,-,23.9µM,.,-,.
O=C1SC(SCc2ccccc2Cl)=N/C1=C\c1ccc(C(=O)O)cc1,-,-,21µM,-,-,-
O=C1CCCc2cc(S(=O)(=O)NCC3CCC(C(=O)Nc4ccccc4F)CC3)ccc2N1 (stereo not given),.,.,-,.,.,.
CC1(C)CC(=O)c2cc(OCC(=O)N3CCN(c4ccccc4F)CC3)ccc2O1,-,-,-,-,-,-
O=C(/C=C/Nc1ccc(F)cc1Br)c1ccccc1,0.16µM,0.11µM,0.085µM,?,0.5µM,-
Cc1ccc(OCC(=O)c2cc(C)n(C3CC3)c2C)c([N+](=O)[O-])n1,-,-,-,-,-,-
Cc1cc(C)cc(NC(=O)N2CCC(N3CCN(Cc4ccccc4)C(=O)C3=O)CC2)c1,.,.,-,.,.,.
O=C(Nc1ccc(N2CCOCC2)cc1)c1cnccn1,?,0.316µM,1.9µM,.,?,.
CN(C)c1ccc(N=Nc2ccccc2C(=O)OCC(=O)N(C)C2CCCCC2)cc1,-,?,1.07µM,-,-,?
CC(=O)c1cccc(OCc2cc(C(=O)N3CC4C[C@@H]5CC3C[C@H](C4)C5)no2)c1,-,-,?,.,-,.
COc1ccc(OC)c(-c2cc(C(=O)N3CCCc4ccccc43)no2)c1,-,-,-,-,-,-
O=C(Nc1ccccc1)N1CCCC2CCCCC21 (stereo not given),21µM,3.2µM,15µM,-,?,11µM
CC(NC(=O)c1cccc(NC(=O)c2nsc3ccccc23)c1)c1ccccc1 (stereo not given),.,.,3.8µM,.,.,.
O=C(Nc1ccc(F)c(F)c1)c1cc(S(=O)(=O)NCc2ccc3c(c2)OCO3)ccc1F,.,.,-,.,.,.
CCn1cnc2sc(-c3ccccc3)cc2c1=O,3.7µM,2.8µM,6µM,-,1.3µM,10µM
CCOc1ccc(Sc2cc(C(=O)NCCCOC)c3ccccc3n2)cc1,.,.,-,.,.,.
COc1ccc(CCNC(=S)N2CCC(C(=O)c3ccc(F)cc3)CC2)cc1OC,-,-,-,-,-,-
CC(C)Oc1cccc(C(=O)Nc2ccc(CN3CCOCC3)cc2)c1,-,-,12µM,-,-,-
Clc1ccc2nc(CSc3nnc4ccccn34)cn2c1,8.2µM,1µM,7.6µM,-,0.5µM,10µM
CCCOc1ccc(-c2cc(C(F)(F)F)c(C#N)c(SCCC(=O)O)n2)cc1,.,.,?,.,.,-
O=C(NCc1ccccn1)Nc1cc(Cl)ccc1Cl,-,3.16µM,1.2µM,.,-,.
O=C(Nc1ccc(Oc2ccccc2)cc1)C1CCCO1 (stereo not given),-,?,?,-,?,-
O=C(NC1CCCC1)c1cc(-c2ccccc2O)on1,14.6µM,-,4.78µM,.,-,.
SMILES,ELG1 genotoxic,Rab9 prom act,FLuc modulator,Luc counter,NPC1 promoter act,SMN2 splice enh
CCn1c(SCC(=O)Nc2ccc(F)cc2)nnc1-c1cnccn1,-,-,-,.,-,.
CN1[C@@H]2CC[C@@H]1CC(OC(=O)[C@H](CO)c1ccccc1)C2 (stereo not given in full),.,.,.,-,.,.
O=C(OCC(=O)N1CCN(Cc2ccccc2)CC1)c1cc(Cl)ccc1[N+](=O)[O-],-,-,-,.,-,.
CCOC(=O)c1oc2ccc(CNCCO)c(Cl)c2c1C,?,-,17µM,-,-,-
COc1ccccc1-c1cc(C(=O)N2CCCc3ccccc32)no1,-,-,?,-,-,-
COc1ccc(-n2ncc3c(N(C)C4CCCCC4)ncnc32)cc1,?,-,0.169µM,.,-,.
